Compounds with a hit are over-represented: about 1.9% of the library has one in this group of screens.
EBNA-1 inhibitor = EBNA-1 DNA-binding inhibitors, primary screen, biochemical, fluorescence polarization; inhibition, % at 14.8 µM; 0.34% of 300,000 active; AID 1950, 2009; in the data active = inhibition above about 28%
Rev-erbA mod = modulators of Rev-erb alpha DNA binding, primary screen, biochemical, FITC-DNA, fluorescence polarization, uHTS; Nuclear receptor subfamily 1 group D member 1 (Homo sapiens), P20393; Rev-erbα–FITC-DNA binding, 90 min; activity, % at 10 µM; 0.79% of 370,000 active;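 active = activity above about 14%, limit read from the data; passing the limit was not always enough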;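 note: 0% = DMSO wells with 35 nM protein and 100% = DMSO wells with 750 nM protein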
PG9 binder = binders of HIV-1 gp120 antibody PG9, primary screen, biochemical, TR-FRET; 0.43% of 360,000 active; inhibition, % at 6.7 µM; TR-FRET gp120-PG9 antibody binding; HIV-1 gp120 / PG9 antibody interaction; in the data active = inhibition above about 8.5%
ZTA DNA inh = counter-screen for EBNA-1 inhibitors: inhibitors of Epstein-Barr virus ZTA; 0.15% of 320,000 active; P03206; ZTA-DNA binding, fluorescence polarization; inhibition, % at 11 µM; in the data active = inhibition above about 33%
aDG glyco act = activators of alpha-DG glycosylation, primary screen, uHTS, Pro5-aDG cells, AlphaScreen | alpha-DG glycosylation AlphaScreen (IIH6); 0% Pro5, 100% B10-LARGE cell signal | activation, % at 10 µM | 0.22% of 360,000 active | AID 624168, 2012;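 active = activation of at least 8% versus controls, or a plate z-score of at least 8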;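 note: Pro5 are CHO cells carrying HIG-tagged alpha-DG that lacks glycosylation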
p47phox inh = p47phox/p22phox peptide binding inhibitors, primary screen, biochemical, uHTS, NADPH oxidase regulatory subunit; Neutrophil cytosol factor 1 (Homo sapiens), P14598; fluorescence polarization, 2 h; inhibition, % at 24.7 µM; 0.53% of 220,000 active;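 active = inhibition above about 30%, limit read from the data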;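 note: 0% = p47phox with labelled peptide and 100% = labelled peptide alone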
Target sequence (P14598 whole entry, looked up): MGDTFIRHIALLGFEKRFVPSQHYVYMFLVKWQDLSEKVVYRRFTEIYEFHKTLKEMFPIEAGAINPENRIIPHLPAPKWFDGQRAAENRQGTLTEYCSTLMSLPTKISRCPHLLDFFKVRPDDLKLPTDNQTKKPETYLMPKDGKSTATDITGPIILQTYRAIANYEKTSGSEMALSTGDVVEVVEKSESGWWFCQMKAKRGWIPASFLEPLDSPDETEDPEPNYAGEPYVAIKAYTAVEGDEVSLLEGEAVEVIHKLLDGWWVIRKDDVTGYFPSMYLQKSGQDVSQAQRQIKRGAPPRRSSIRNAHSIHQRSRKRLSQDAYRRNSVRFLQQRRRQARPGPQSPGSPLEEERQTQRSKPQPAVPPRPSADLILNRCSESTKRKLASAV
* = called active by the depositor; x = no result given; + = active, no number.

SMILES	EBNA-1 inhibitor	Rev-erbA mod	PG9 binder	ZTA DNA inh	aDG glyco act	p47phox inh
CN(C)c1ccc(C=NC(CO)C(O)c2ccc([N+](=O)[O-])cc2)cc1 (stereo not given)	-1	0	-2	-15	0	-5
CCC[C@@H]1C[C@@H](C(=O)N[C@@H]([C@H]2O[C@H](SC)[C@H](OP(=O)(O)O)[C@@H](O)[C@H]2O)[C@H](C)Cl)N(C)C1	x	-6	x	x	x	x
COc1ccc(/C=N/NC(=O)c2ccc(Br)cc2)cc1Cn1cc(Cl)cn1	32*	0	0	7	1	3
O=C(OC[C@H]1O[C@@H](OC(=O)c2cc(O)c(O)c(OC(=O)c3cc(O)c(O)c(O)c3)c2)[C@H](OC(=O)c2cc(O)c(O)c(OC(=O)c3cc(O)c(O)c(O)c3)c2)[C@@H](OC(=O)c2cc(O)c(O)c(OC(=O)c3cc(O)c(O)c(O)c3)c2)[C@@H]1OC(=O)c1cc(O)c(O)c(OC(=O)c2cc(O)c(O)c(O)c2)c1)c1cc(O)c(O)c(OC(=O)c2cc(O)c(O)c(O)c2)c1	86*	x	x	87*	x	x
CC(C)(C)c1ccc(S(=O)(=O)NCC(=O)Nc2ccc(-c3nc4ccccc4s3)cc2)cc1	4	12	8.9*	22	0	-49
CCN(CC)CCSc1nnc2c3cc(C)ccc3n(Cc3ccccc3)c2n1	-10	-1	-1	-3	0	-13
Cn1c(C(=O)NCc2ccccc2)cc2oc3ccccc3c21	-9	2	-1	1	5	31*
Cc1cccc(Nc2nc3ccccc3n3nnnc23)c1	5	17	2	-4	0	2
COc1ccc2nc(NC(=O)CSc3nnc(N)s3)sc2c1	37*	-15	0	5	0	-39
COc1ccc(S[C@]2(C(=O)N3CCOCC3)CC(=O)N(c3ccc(OC)cc3)[C@@H]2c2ccc(OC)cc2)cc1	x	6	x	x	x	x
O=c1c(Cl)c2oc3ccccc3nc-2c2ccccc12	-9	x	x	5	6.1*	0
O=C(O)C1CSC(c2ccccc2Cl)N1C(=O)c1ccc(Cl)cc1 (stereo not given)	16	2	0	3	0	87*
O=C1CCCC(=O)C1C(=O)c1ccc(C(F)(F)F)cc1[N+](=O)[O-]	x	-8	x	x	x	x
COc1ccc(/C(O)=C2/C(=O)C(=O)N(CCN(C)C)C2c2ccc(C)cc2)cc1Cl (stereo not given)	-1	2	7	-1	2	-15
COc1ccc(CC(=O)NNc2ncnc3c2cnn3-c2ccc(C)cc2)cc1	97*	-4	0	3	0	2
Cc1ccc(S(=O)(=O)n2nc(C)cc2C)cc1	-2	-1	0	-16	0	43*
COc1cc(/C=C2\SC(=S)N(CCCCC(=O)O)C2=O)ccc1OS(=O)(=O)c1ccc(C)cc1	8	0	0	3	6.9*	x
Cc1ccc(C(=O)C2=C(O)C(=O)N(Cc3ccccc3)C2c2cccnc2)o1 (stereo not given)	4	0	x	2	0	55*
O=C(N/N=C/c1cccs1)c1cccc(NC(=O)c2ccc(Cl)cc2)c1	59*	-3	0	6	x	3
CCOC(=O)c1sc(=NC(=O)c2ccc(C)c(C)c2)n(C)c1C	5	8	-1	4	0	2
O=[N+]([O-])C1=CC=C2C(=NC3(CCCCC3)N2O)C1=NC1CCCCC1	-13	4	-2	7	0	48*
C[C@H](CO)N1C[C@H](C)[C@@H](CN(C)C(=O)NC2CCCCC2)Oc2ccc(NS(=O)(=O)c3cn(C)cn3)cc2C1=O	x	1	0	x	0	x
CCN(CC)C(=O)CC[C@H]1CC[C@]2(CCCN(Cc3ccccn3)C2)O1	x	0	x	x	x	x
CC(C)CNS(=O)(=O)/C=C/c1ccc(F)cc1CNC(=O)OC(C)(C)C	x	-2	x	x	x	x
COc1cccc(/C=C2\CC3(OC(=O)c4ccc(Cl)cc4)CCCN2C3)c1 (stereo not given)	x	1	x	x	x	x
COc1ccc(N=C2O/C(=C/c3sc(=S)n(CC4CCCO4)c3O)N=C2C#N)cc1 (stereo not given)	-11	10	-1	-6	0	42*
O=C(O)c1csc(-c2ccc(Cl)cc2)n1	6	-7	0	-21	0	65*
CCn1c(CSc2nnc(-c3ccncc3)n2C)nc2cc(C(=O)O)ccc21	30*	-1	-2	43*	0	-16
CC(C)CNC(=O)NC(=O)COC(=O)c1cc(F)cc(F)c1	88*	3	2	6	0	-7

Bioassay records from PubChem BioAssay.
